From PubChem BioAssay come the findings set out here.

Experiment [1] is described as follows: E. coli DRC41 culture turbidity changes, primary screen, E. coli filamentation inducer project, strain DRC41, OD650, 48 h (AID 1152).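 Note: E. coli MC1000 strain DRC41 lacking acrAB efflux pump and sulA.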 Conditions: E. coli DRC41 (acrAB sulA), higher = more signal, called active from +8 up or from −8 down.
Experiment [2] is described as follows: small-molecule binders of probe aLefty1, primary screen, biochemical, small-molecule microarray, 635/667 nm fluorescence (AID 1153).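 Note: score merges spot fluorescence with signal-to-noise ratio from the scanned slide images.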 Conditions: higher = more signal.
Experiment [3] can be described thus: PSAC antagonists in infected red cells, primary screen, cell-based, P. falciparum Indochina, OD700, 1 h (AID 1154). Conditions: P. falciparum Indochina infected RBC osmotic lysis, higher = more signal, called active from +8 up or from −8 down.
Experiment [4] is described as follows: PSAC antagonists in infected red cells, primary screen, cell-based, P. falciparum Indochina, OD700, 2 h (AID 1155).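 Note: lysis reports solute entry through the parasite surface anion channel PSAC; channel blockers reduce lysis of infected cells.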 Conditions: P. falciparum Indochina infected erythrocytes, osmotic lysis OD700; higher = more signal, called active from +8 up or from −8 down.
Experiment [5] can be described thus: osmotic lysis modulators in infected erythrocytes, primary screen, PSAC antagonist project, cell-based, P. falciparum Indochina, OD700, 3 h (AID 1156). Conditions: higher = more signal, called active from +8 up or from −8 down.
Experiment [6] can be described thus: PSAC antagonists in infected red cells, primary screen, cell-based, P. falciparum Indochina, OD700, 18 h (AID 1157). The following applies: P. falciparum Indochina infected erythrocytes, osmotic lysis OD700, 18 h; higher = more signal, called active from +8 up or from −8 down.
Experiment [7] can be described thus: modulators of S6 phosphorylation in cells, primary screen, cell-based, A549, cytoblot, luminescence, serum-stimulated (AID 1158).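 Note: serum-stimulated A549 lung adenocarcinoma cells; signal is phosphorylated S6 detected by cytoblot immunostaining with HRP secondary.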 Conditions: A549 phospho-S6 cytoblot, 5 h, higher = more signal.
Experiment [8] addresses NADPH oxidase 2 (Homo sapiens) (UniProt P04839). In words: NOX2-dependent H2O2 signal modulators, primary screen, NOX inhibitor project, cell-based, HEK293-NOX2, PMA-stimulated, Amplex Red fluorescence (AID 1159). Note: test concentration not given here. Conditions: 45 min, higher = more signal, called active from +8 up or from −8 down.
Experiment [9] has as its target NADPH oxidase 4 (Homo sapiens) (UniProt Q9NPH5). Kind of experiment: NOX4-dependent H2O2 signal modulators, primary screen, NOX inhibitor project, cell-based, HEK293-NOX4, tetracycline-induced, Amplex Red fluorescence (AID 1160). Conditions: 45 min, higher = more signal, called active from +8 up or from −8 down.
Experiment [10] addresses NADPH oxidase 5 (Homo sapiens) (UniProt Q96PH1). In words: NOX5-dependent H2O2 signal modulators, primary screen, NOX inhibitor project, cell-based, HEK293-NOX5, Amplex Red fluorescence (AID 1161). The following applies: HEK293-NOX5, ionomycin, 45 min, higher = more signal.

Active and inactive are the calls of the source.

NADPH oxidase 4 (Homo sapiens), sequence (Q9NPH5 whole entry, looked up): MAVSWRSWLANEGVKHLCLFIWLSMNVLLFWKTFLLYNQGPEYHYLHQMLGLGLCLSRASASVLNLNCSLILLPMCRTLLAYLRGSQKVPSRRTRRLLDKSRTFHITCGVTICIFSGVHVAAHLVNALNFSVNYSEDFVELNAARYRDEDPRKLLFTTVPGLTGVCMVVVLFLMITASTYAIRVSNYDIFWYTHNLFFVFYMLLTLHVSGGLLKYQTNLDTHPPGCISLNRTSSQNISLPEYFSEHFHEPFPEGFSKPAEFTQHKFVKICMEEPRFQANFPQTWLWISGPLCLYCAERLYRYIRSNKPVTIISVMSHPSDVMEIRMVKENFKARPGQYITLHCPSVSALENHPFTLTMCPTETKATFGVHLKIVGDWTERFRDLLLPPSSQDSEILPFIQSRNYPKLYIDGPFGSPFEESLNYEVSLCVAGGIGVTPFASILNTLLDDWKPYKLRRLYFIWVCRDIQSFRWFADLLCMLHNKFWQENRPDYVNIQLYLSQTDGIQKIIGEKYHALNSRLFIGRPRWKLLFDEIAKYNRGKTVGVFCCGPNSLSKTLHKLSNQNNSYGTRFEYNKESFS
NADPH oxidase 2 (Homo sapiens), sequence (P04839 whole entry, looked up): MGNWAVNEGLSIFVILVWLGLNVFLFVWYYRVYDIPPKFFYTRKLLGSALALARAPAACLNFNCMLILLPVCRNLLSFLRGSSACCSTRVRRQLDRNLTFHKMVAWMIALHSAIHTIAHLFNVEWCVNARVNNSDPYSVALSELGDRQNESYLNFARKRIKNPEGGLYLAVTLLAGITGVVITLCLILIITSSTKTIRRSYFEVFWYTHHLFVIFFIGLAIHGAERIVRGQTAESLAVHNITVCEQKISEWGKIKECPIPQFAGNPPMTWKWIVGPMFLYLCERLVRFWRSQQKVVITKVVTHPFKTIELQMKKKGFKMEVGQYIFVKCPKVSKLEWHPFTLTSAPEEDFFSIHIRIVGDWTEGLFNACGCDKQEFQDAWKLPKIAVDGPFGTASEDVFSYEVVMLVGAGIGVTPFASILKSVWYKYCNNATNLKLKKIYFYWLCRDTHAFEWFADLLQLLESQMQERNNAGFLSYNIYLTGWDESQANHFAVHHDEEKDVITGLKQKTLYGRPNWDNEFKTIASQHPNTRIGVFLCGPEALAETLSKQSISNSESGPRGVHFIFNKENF
NADPH oxidase 5 (Homo sapiens), sequence (Q96PH1 whole entry, looked up): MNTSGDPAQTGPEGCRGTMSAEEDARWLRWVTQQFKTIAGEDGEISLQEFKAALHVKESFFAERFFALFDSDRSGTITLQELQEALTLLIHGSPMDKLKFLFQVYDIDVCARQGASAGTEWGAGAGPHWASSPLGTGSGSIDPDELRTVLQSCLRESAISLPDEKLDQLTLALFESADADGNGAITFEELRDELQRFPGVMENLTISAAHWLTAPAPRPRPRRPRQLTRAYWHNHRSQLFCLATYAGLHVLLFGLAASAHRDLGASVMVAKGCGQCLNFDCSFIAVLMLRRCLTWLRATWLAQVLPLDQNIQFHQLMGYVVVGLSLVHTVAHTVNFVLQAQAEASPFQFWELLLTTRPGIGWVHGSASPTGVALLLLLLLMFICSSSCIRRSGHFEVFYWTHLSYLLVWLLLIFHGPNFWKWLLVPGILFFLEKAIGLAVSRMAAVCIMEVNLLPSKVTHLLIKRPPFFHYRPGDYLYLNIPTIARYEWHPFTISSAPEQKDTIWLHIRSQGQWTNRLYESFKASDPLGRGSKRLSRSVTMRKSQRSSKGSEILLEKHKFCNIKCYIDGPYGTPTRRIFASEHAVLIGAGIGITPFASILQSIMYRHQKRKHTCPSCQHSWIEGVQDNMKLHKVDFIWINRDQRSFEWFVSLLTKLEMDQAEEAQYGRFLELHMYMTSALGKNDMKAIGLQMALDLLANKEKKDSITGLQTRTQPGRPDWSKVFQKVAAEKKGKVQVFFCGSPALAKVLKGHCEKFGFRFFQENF

For `Cc1ccc(S[C@]2(C(=O)NCC(C)C)CC(=O)N(Cc3cc(C(F)(F)F)cc(C(F)(F)F)c3)[C@@H]2c2ccc(CO)cc2)cc1`, the z-score in experiment [1] is -0.687 (inactive); in experiment [3], 1.3 (inactive); in experiment [4], 0.596 (inactive); in experiment [5], 0.664 (inactive); in experiment [6], 0.13 (inactive); in [7], -0.0958. Besides, the z-score was 1.73 (inactive) in [8], 0.823 (inactive) in [9] and -0.188 in experiment [10]. This compound also showed a composite z-score in [2] of 0.2.
For `CCCCC(=C=CC[C@@H](O)c1ccc(CO)o1)CCO`, the z-score was 0.702 (inactive) in [1]; 2.3 (inactive) in experiment [3]; 0.631 (inactive) in experiment [4]; 0.399 (inactive) in experiment [5]; 0.208 (inactive) in experiment [6]; 0.126 in [7]. Also, the z-score in [8] is 2.35 (inactive); in experiment [9] it was 1.49 (inactive); in experiment [10], 1.3. The compound further gave a composite z-score in [2] of 0.459.
In the case of `C=C(/C(=C/C[C@H](OC(C)=O)c1ccc(OCCO)cc1)c1cc(C(=O)OC)ccc1OC)C(C)C`, the z-score in experiment [1] is 0.759 (inactive); in experiment [3] it was 19.2 (active); in [4] it was 4.38 (inactive); in [5], 3.26 (inactive); in experiment [6], 1.36 (inactive); in [7], 0.31. In addition, the values for the z-score in [8], in experiment [9] and in experiment [10] were 0.864 (inactive), 0.217 (inactive) and -1.42, respectively. In experiment [2], the composite z-score came to 0.0844.
`COC(=O)[C@@]1(Cc2ccc(F)cc2)[C@H]2c3cc(C(=O)N(C)C)n(Cc4cc(C)n(C)n4)c3C[C@H]2CN1C(=O)c1ccccc1`: the z-score is -1.48 (inactive) in [1]; 0.797 (inactive) in experiment [3]; 0.364 (inactive) in experiment [4]; 0.0419 (inactive) in experiment [5]; 0.495 (inactive) in experiment [6]; -0.438 in experiment [7]. The z-score is 0.743 (inactive) in experiment [8], -0.354 (inactive) in experiment [9] and -0.329 in [10]. The compound also gave a composite z-score in [2] of 0.0576.
Regarding `CO[C@H]1O[C@H](CO)[C@@H](OC(=O)Nc2ccccc2)[C@@H]2OC(=O)[C@@H](Cc3ccc4ccccc4c3)C/C=C/C[C@H](Cc3ccc4ccccc4c3)C(=O)O[C@@H]12`, the z-score was 2.85 (inactive) in [1]; 2.71 (inactive) in experiment [3]; -0.0552 (inactive) in experiment [4]; -1.94 (inactive) in [5]; -1.83 (inactive) in [6]; 0.77 in experiment [7]. The z-score in [8] is 0.829 (inactive); in experiment [9], 0.884 (inactive); in experiment [10], -0.542. Also, the composite z-score in experiment [2] amounted to 0.0167.
Turning to `CN1C(=O)C2C=CC(C(O)c3ccccc3)N(N3CCCCC3)C2C1=O` (stereo not given), the z-score in experiment [1] is -2 (inactive); in experiment [3], 0.15 (inactive); in [4] it was 0.913 (inactive); in experiment [5], 0.302 (inactive); in experiment [6], 0.827 (inactive); in [7], -0.965. Moreover, the figures for the z-score in [8], in experiment [9] and in experiment [10] were -0.121 (inactive), -1.01 (inactive) and -1.08, respectively. This compound also displayed a composite z-score in experiment [2] of 0.0971.
For `[N-]=[N+]=NCc1ccccc1[C@@H]1OC(c2ccc(OCCCO)cc2)=N[C@]1(CCS(=O)(=O)c1ccccc1)C(=O)N1CCCCC1`, the z-score in experiment [1] was 0.323 (inactive); in [3], 22.8 (active); in experiment [4] it was 7.3 (inactive); in experiment [5], 1.59 (inactive); in experiment [6] it was 1.06 (inactive); in [7], 0.34. Besides, the z-score was 0.196 (inactive) in experiment [8], 1.19 (inactive) in [9] and 2 in experiment [10]. Moreover, the composite z-score in experiment [2] amounted to 0.522.
For the compound `[N-]=[N+]=Nc1ccccc1[C@H]1OC(c2ccc(OCCCO)cc2)=N[C@@]1(Cc1ccccc1)C(=O)N1CCOCC1`, the z-score was -0.388 (inactive) in experiment [1]; 30.8 (active) in experiment [3]; 30.6 (active) in [4]; 2.96 (inactive) in experiment [5]; 9.58 (active) in experiment [6]; -0.0055 in [7]. The z-score in [8] is -1.29 (inactive); in experiment [9], 1.27 (inactive); in experiment [10], 1.13. In experiment [2], this compound returned a composite z-score of 0.342.
For the compound `CCCCC(O)C1C=CC2C(=O)N(C)C(=O)C2N1N1CCCCC1` (stereo not given), the z-score in [1] is -1.43 (inactive); in [3], 0.537 (inactive); in experiment [4], 0.917 (inactive); in experiment [5], 0.155 (inactive); in experiment [6], 1.47 (inactive); in experiment [7], -0.751. For the same compound, the z-score in experiment [8] was -0.353 (inactive); in experiment [9], 0.133 (inactive); in [10] it was -1.03. The compound further returned a composite z-score in [2] of 0.384.
For `CC1CC/C=C\[C@H]2OC34C=CCN(c5ccc6ccccc6c5)C(=O)[C@H]3N(CCO)C(=O)[C@@H]4C2C(=O)O1` (stereo not given in full), the z-score in [1] is -0.0648 (inactive); in experiment [3], 3.56 (inactive); in experiment [4] it was 0.531 (inactive); in [5], 0.15 (inactive); in experiment [6], 0.357 (inactive); in experiment [7], 0.21. The z-score is 1.43 (inactive) in experiment [8], 1.04 (inactive) in [9] and 2.4 in experiment [10]. Also, the composite z-score in [2] came out at 0.552.
With `C=CCN1Cc2ccccc2[C@@H]2OC(c3ccc(OCCCO)cc3)=N[C@]2(CCS(=O)(=O)c2ccccc2)C1=O`, the z-score in experiment [1] was 0.576 (inactive); in [3] it was 27.2 (active); in experiment [4], 20.3 (active); in experiment [5] it was 2.26 (inactive); in experiment [6], 3.22 (inactive); in experiment [7] it was -0.0454. For the same compound, the z-score in [8] is -1.38 (inactive); in experiment [9], 0.827 (inactive); in [10], 0.0284. In [2], this compound returned a composite z-score of 0.415.
On to `COc1ccc([Si](C)(C)[C@@H]2[C@@H](CCn3cc(CCO)nn3)O[C@]3(C(=O)N(Cc4cccc(N5C(=O)c6cccc7cccc5c67)c4)c4ccccc43)[C@H]2C)cc1`, for which the z-score in experiment [1] is 0.259 (inactive); in experiment [3], 4.42 (inactive); in [4], 1.6 (inactive); in [5] it was 1.22 (inactive); in [6] it was -0.682 (inactive); in experiment [7], 1.16. Also, the z-score in [8] was 1.58 (inactive); in experiment [9], 1.76 (inactive); in experiment [10], 1.3. In [2], this compound had a composite z-score of -0.0011.
On to `CC(C)OC(=O)C=C1C[C@@H](c2cccc(Cl)c2)O[C@@H](c2cccc(Cl)c2)O1`, for which the z-score in experiment [1] was -0.411 (inactive); in [3], 0.915 (inactive); in experiment [4] it was 0.584 (inactive); in [5] it was -0.159 (inactive); in [6], 0.61 (inactive); in [7], -0.0581. The z-score in [8] is 0.215 (inactive); in [9] it was -0.914 (inactive); in experiment [10], -0.0406. Moreover, the composite z-score in [2] was 0.165.
